According to PubChem BioAssay (NCATS):
Records with an inconclusive call do not appear. Calls of active or inactive are those of the source. Calls follow the shape of the dose curve; as a rule, active = well fitted cell-killing curve with a large enough effect; inconclusive = small, poorly fitted or top-dose-only effect, or effect the other way; inactive = no such curve, though single readings can be large or run the other way.

Assay: Quantitative High-Throughput drug screen in 47 multiple myeloma cell lines against the NCATS MIPE library collection: KMS34_JCRB cell viability assay (AID 1918985); also: nearly all actives have a fitted effect of over 40% in size
Settings: KMS34 myeloma viability, CellTiter-Glo ATP luminescence, 48 h; series mostly up to 45.8 µM; viability, percent of control: at the top concentration
Text: PI: Beverly A. Mock Ph.D.
Laboratory of Cancer Biology and Genetics,
Center for Cancer Research, National Cancer Institute,
National Institute of Health, Bethesda, Maryland
Drug resistance and disease progression are common in multiple myeloma (MM) patients, underscoring the need for new therapeutic combinations. […] We hypothesized that effective combinations would reduce MYC expression and enhance p16 activity. […] These preclinical data identify potentially useful drug combinations for evaluation in drug-resistant MM and reveal potential mechanisms of combined drug sensitivity.
Described herein is the primary MIPE qHTS used to cherrypick compounds. Validated compounds were then further tested for potential synergistic activiy.
[1] Peat TJ, Gaikwad SM, Dubois W, Gyabaah-Kessie N, Zhang S, Gorjifard S, Phyo Z, Andres M, Hughitt VK, Simpson RM, Miller MA, Girvin AT, Taylor A, Williams D, D'Antonio N, Zhang Y, Rajagopalan A, Flietner E, Wilson K, Zhang X, Shinn P, Klumpp-Thomas C, McKnight C, Itkin Z, Chen L, Kazandijian D, Zhang J, Michalowski AM, Simmons JK, Keats J, Thomas CJ, Mock BA. Drug combinations identified by high-throughput screening promote cell cycle transition and upregulate Smad pathways in myeloma. Cancer Lett. 2023 Aug 1;568:216284. doi: 10.1016/j.canlet.2023.216284. Epub 2023 Jun 24. PMID: 37356470; PMCID: PMC10408729.
SEQUENCE No. (e.g., 1, 2, 3, etc.); […] (e.g., Cells, Incubation, Reagent, etc.); VALUE and DESCRIPTION.
1; Cells; 5 uL; white, solid bottom 1536-well Greiner assay plate.
2; Compounds; 23 nL; Kalypsis pin tool (Wako USA) equipped with a 1536-well pin head to transfer to the assay plates.
3; Incubation; 48 hours; 37C incubation.
4; Reagent;5uL; CellTiter Glo (Promega).
5; Detector; 425V; Luminescence; Viewlux PerkinElmer.
NOTES (numbers refer to Sequence numbers above)
1. The cell-based screening methods employed in this study were like those previously published. Briefly, the corresponding myeloma cell lines were screened in 1,536-well plates with 500 cells, 5-uL per well for inhibition of cell viability (assessed by measuring ATP levels with CellTiterGlo).
2. NCATS MIPE 4.0 library of approved and investigational drugs were added using the Kalypsis pin tool. Wells treated with DMSO only for 100% viability and media only for 0% viability were used as controls.
3. The assay plates were covered and incubated for 48 hours in a 37C, 5% CO2 incubator with controlled humidity.
4. After 48 hours, CellTilter-GloTM luminescent substrate mix (Promega) reagent was added to the assay plate and plates we incubated for 5 min at room temperature.
5. Signal was measured as median relative luminescence units on a ViewLux (PerkinElmer) multiplate reader.
[1] Heske CM, Davis MI, Baumgart JT, Wilson K, Gormally MV, Chen L, Zhang X, Ceribelli M, Duveau DY, Guha R, Ferrer M, Arnaldez FI, Ji J, Tran HL, Zhang Y, Mendoza A, Helman LJ, Thomas CJ. Matrix Screen Identifies Synergistic Combination of PARP Inhibitors and Nicotinamide Phosphoribosyltransferase (NAMPT) Inhibitors in Ewing Sarcoma. Clin Cancer Res. 2017 Dec 1;23(23):7301-7311. doi: 10.1158/1078-0432.CCR-17-1121. Epub 2017 Sep 12. PMID: 28899971; PMCID: PMC6636827.
Potency is read from the fitted curve at half-maximal effect.

| Structure (SMILES) | Potency | viability, percent of control |
| --- | --- | --- |
| C[C@@H]1[C@@H](CC(C[C@H]2O[C@@H]3O[C@]4(C)CC[C@@H]5[C@H](C)CC[C@@H]([C@H]2C)[C@@]35OO4)C[S+](=O)([O-])c2ccc(COC(=O)N(C)C)cc2)O[C@@H]2O[C@]3(C)CC[C@H]4[C@H](C)CC[C@@H]1[C@@]24OO3 (stereo not given in full) | 74.3 nM (active) |  |
| O=C1CC[C@@]2(O)[C@H]3Cc4ccc(O)c5c4[C@@]2(CCN3CC2CC2)[C@H]1O5 |  | 114% (inactive) |
| N[C@@H](Cc1ccc(N(CCCl)CCCl)cc1)C(=O)O | 16600 nM (active) |  |
| C[C@@H]1O[C@@H](O[C@H]2C[C@@H](O)[C@]3(CO)[C@H]4[C@H](O)C[C@]5(C)[C@@H](C6=CC(=O)OC6)CC[C@]5(O)[C@@H]4CC[C@]3(O)C2)[C@H](O)[C@H](O)[C@H]1O | 59 nM (active) |  |
| COc1ccc(C(CN(C)C)C2(O)CCCCC2)cc1 (stereo not given) |  | 108% (inactive) |
| CNCC(O)c1ccc(O)cc1 (stereo not given) |  | 114% (inactive) |
| COC[C@H]1OC(=O)c2coc3c2[C@@]1(C)C1=C(C3=O)C2CCC(=O)[C@@]2(C)C[C@H]1OC(C)=O (stereo not given in full) | 7430 nM (active) |  |
| C#CCN(C)[C@H](C)Cc1ccccc1 |  | 99% (inactive) |
| Cc1sc2c(c1C)C(c1ccc(Cl)cc1)=N[C@@H](CC(=O)OC(C)(C)C)c1nnc(C)n1-2 | 235 nM (active) |  |
| Cn1cc(C2=C(c3cn(C4CCN(Cc5ccccn5)CC4)c4ccccc34)C(=O)NC2=O)c2ccccc21 | 10500 nM (active) |  |
| COc1ccc2c(c1OC)CN1CCc3cc4c(cc3C1C2)OCO4 (stereo not given) |  | 81.9% (inactive) |
| CN1CCN(C(=O)O[C@H]2c3nccnc3C(=O)N2c2ccc(Cl)cn2)CC1 |  | 108% (inactive) |
| CN(C)CCc1ccc(O)cc1 |  | 120% (inactive) |
| Cc1cccc(C)c1NC(=O)CN1CCCC1=O |  | 99.5% (inactive) |
| COC[C@@H](NC(C)=O)C(=O)NCc1ccccc1 |  | 119% (inactive) |
| COC1(CS(=O)c2ccccc2)CCN(CCc2c[nH]c3ccc(F)cc23)CC1 (stereo not given) |  | 106% (inactive) |
| O=C(O)C(=O)c1cn(Cc2ccccc2)c2ccc(-c3ccc(OC(F)(F)F)cc3)cc12 |  | 94.2% (inactive) |
| CC(C)CC(N(C)C)C1(c2ccc(Cl)cc2)CCC1 (stereo not given) |  | 105% (inactive) |
| C[C@@H]1[C@@H](C(=O)C[C@H]2O[C@@H]3O[C@]4(C)CC[C@@H]5[C@H](C)CC[C@@H]([C@H]2C)[C@@]35OO4)O[C@@H]2O[C@]3(C)CC[C@H]4[C@H](C)CC[C@@H]1[C@@]24OO3 | 235 nM (active) |  |
| CC1=C2C[C@@H]3[C@@H](CC=C4C[C@@H](O)CC[C@@]43C)[C@@H]2CC[C@]12O[C@H]1C[C@H](C)CN[C@H]1[C@H]2C |  | 92.2% (inactive) |
